Several values for one entry are separate records, joined by “and”; a condition that tells them apart may be missing. Identical values can stand only once. Inconclusive results are not listed. Activity calls are given as the source filed them. The call rests on the fitted dose curve; in most records, active means well fitted inhibition curve with a large enough effect; inconclusive means small, poorly fitted or top-dose-only effect; inactive means flat fitted curve, though single readings scatter.
Columns and labels:
TAB165 = assay: qHTS profiling for inhibitors of Plasmodium falciparum proliferation (AID 504749); further: potency means the concentration at half of the fitted maximal effect; conditions: P. falciparum in erythrocytes, SYBR Green DNA, 72 h; series mostly up to 28.7 µM
Method in brief: (§1)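 SYBR Green fluorescence of parasite DNA, read after lysis and overnight dark incubation, measured growth over 72 h in erythrocyte culture at 0.3% parasitemia and 2.5% hematocrit. Data normalised to DMSO and 0.29 uM artemisinin, with plate-drift correction.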

W2 = assay: as above; conditions: P. falciparum in erythrocytes, SYBR Green DNA, 72 h; series mostly up to 28.7 µM
Method in brief: as §1

CRL-7250 = normal cell line; assay: Cytotoxic Profiling of Annotated Libraries Using Quantitative High-Throughput Screening (AID 1296008); conditions: Five cell lines viability, CellTiter-Glo ATP luminescence, 48-72 h; max response: stronger effect = lower value; further: potency means the concentration at half of the fitted maximal effect; on max response: on the % scale 0 is the no-effect control and ±100 the full control effect
Method in brief: (§2)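 Cytotoxicity was measured as CellTiter-Glo ATP luminescence, read after 10 min at room temperature. Compound treatment of the cells lasted 48 or 72 hr at 37 degrees Celsius in a qHTS format.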

HaCat [1] = assay: as above; conditions: Five cell lines viability, CellTiter-Glo ATP luminescence, 48-72 h; max response: stronger effect = lower value
Method in brief: as §2

NIH3T3 = assay: as above; conditions: Five cell lines viability, CellTiter-Glo ATP luminescence, 48-72 h; max response: stronger effect = lower value
Method in brief: as §2

HACAT [2] = assay: qHTS assay to identify novel small-molecules to repurpose for Merkel cell carcinoma treatment (AID 1296009); conditions: MCC and control cell lines, CellTiter-Glo viability, 72 h; at 44.8 µM (top of the series) unless noted
Method in brief: (§3)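 Cell viability, measured as CellTiter-Glo luminescence, was normalized between DMSO and no-cell wells. The cells had been exposed to 8- or 11-point compound dilutions for 72 hr at 37 degree celsius.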

MCC-13 = assay: as above; conditions: MCC and control cell lines, CellTiter-Glo viability, 72 h; series mostly up to 46 µM
Method in brief: as §3

KB-3-1 = assay: Cytotoxic Profiling of Annotated Libraries Using Quantitative High-Throughput Screening (AID 1296008); conditions: Five cell lines viability, CellTiter-Glo ATP luminescence, 48-72 h; max response: stronger effect = lower value; further: potency means the concentration at half of the fitted maximal effect; on max response: on the % scale 0 is the no-effect control and ±100 the full control effect
Method in brief: as §2

HEK293 = assay: as above; conditions: Five cell lines viability, CellTiter-Glo ATP luminescence, 48-72 h; max response: stronger effect = lower value
Method in brief: as §2

HEK293T = assay: qHTS assay to identify novel small-molecules to repurpose for Merkel cell carcinoma treatment (AID 1296009); conditions: MCC and control cell lines, CellTiter-Glo viability, 72 h; at 44.8 µM (top of the series) unless noted
Method in brief: as §3
Further: nearly all actives have a fitted effect of over 60% in size.

OCCN1CCN(CCCN2c3ccccc3C=Cc3ccccc32)CC1
inactive: outcome (CRL-7250) | outcome (HaCat [1]) | outcome (NIH3T3) | outcome (HACAT [2]) | Potency (MCC-13)
active: Potency (TAB165) 5.62 µM | Potency (W2) 1.51 µM

CCCC(C(=O)OCCN(CC)CC)(c1ccccc1)c1ccccc1
active: Potency (W2) 7.57 µM
inactive: max response (CRL-7250) -17.9% | max response (HaCat [1]) -7.15% | max response (KB-3-1) -8.71% | max response (NIH3T3) -27.5%

CCc1c(C)[nH]c2c1C(=O)C(CN1CCOCC1)CC2 (stereo unspecified)
inactive: outcome (CRL-7250) | max response (HEK293) -11.2% | outcome (NIH3T3) | Potency (MCC-13)

COc1ccc2c(c1OC)C(=O)O[C@@H]2[C@H]1c2c(cc3c(c2OC)OCO3)CCN1C
inactive: max response (CRL-7250) 4.94% | max response (KB-3-1) -12.5% | max response (NIH3T3) -0.798% | Potency (MCC-13)

CCCCNc1c(C(=O)OCC)c(C)nc2c1cnn2CC
inactive: max response (CRL-7250) -21.3% | max response (HaCat [1]) -1.24% | max response (KB-3-1) 1.34% | Potency (MCC-13)

COc1ccc(CN(CCN(C)C)c2ccccn2)cc1
active: Potency (W2) 7.57 µM
inactive: Potency (TAB165) | max response (CRL-7250) 1.58% | outcome (HaCat [1]) | max response (KB-3-1) -13% | max response (NIH3T3) 2.14% | outcome (HACAT [2]) | Potency (MCC-13)

C[N+](C)(C)CCOC(N)=O
inactive: Potency (TAB165) | Potency (W2) | max response (CRL-7250) 1.41% | outcome (HEK293) | max response (NIH3T3) -0.0921% | outcome (HEK293T) | Potency (MCC-13)

COC(=O)C1=C(C)NC(C)=C(C(=O)OCCN(C)Cc2ccccc2)C1c1cccc([N+](=O)[O-])c1 (stereo unspecified)
active: Potency (CRL-7250) 21.1 µM | Potency (HEK293) 11.9 µM | Potency (NIH3T3) 26.6 µM

Nc1nc(N)c2nc(-c3ccccc3)c(N)nc2n1
inactive: Potency (TAB165) | max response (CRL-7250) -19.7% | max response (HaCat [1]) -19.1% | max response (KB-3-1) -2.1%

CCO/C([O-])=N/c1c[n+](N2CCOCC2)no1
inactive: Potency (TAB165) | Potency (W2) | outcome (CRL-7250) | max response (HEK293) -1.87% | max response (NIH3T3) -0.944% | Potency (MCC-13)

CN(C)CCCN1c2ccccc2Sc2ccccc21
active: Potency (W2) 0.572 µM
inactive: max response (CRL-7250) 0.274% | outcome (HaCat [1]) | max response (KB-3-1) -0.491% | max response (NIH3T3) -1.44% | outcome (HACAT [2]) | Potency (MCC-13)

c1cc(CN2CCCCC2)cc(OCCCNc2nc3ccccc3s2)c1
inactive: max response (CRL-7250) -17.3% | outcome (HaCat [1]) | max response (KB-3-1) -9.4% | outcome (HACAT [2])
active: Potency (TAB165) 3.98 µM | Potency (W2) 4.78 µM

CCN(CC)CCCN(c1ccccc1)C1Cc2ccccc2C1
inactive: max response (CRL-7250) 2.42% | outcome (HaCat [1]) | max response (NIH3T3) -8.45% | outcome (HACAT [2]) | Potency (MCC-13)
active: Potency (TAB165) 3.98 µM | Potency (W2) 0.601 µM

CCOC(=O)C1=C(C)NC(C)=C(C(=O)OC)C1c1cccc([N+](=O)[O-])c1 (stereo unspecified)
active: Potency (TAB165) 10 µM
inactive: outcome (CRL-7250) | outcome (HaCat [1]) | max response (KB-3-1) -12.8% | max response (NIH3T3) -0.464% | outcome (HACAT [2]) | Potency (MCC-13)

CCCCCCCC/C=C\CCCCCCCC(=O)NCc1ccc(O)c(OC)c1
inactive: max response (CRL-7250) -0.832% | outcome (HaCat [1]) | max response (NIH3T3) -24.7% | outcome (HACAT [2]) | Potency (MCC-13)
active: Potency (TAB165) 8.91 µM

CNCCC(Oc1ccccc1OC)c1ccccc1 (stereo unspecified)
inactive: max response (CRL-7250) -0.295% | max response (HaCat [1]) 1.07% | max response (KB-3-1) 0.271% | max response (NIH3T3) -6.28% | Potency (MCC-13)
active: Potency (TAB165) 11.2 µM | Potency (W2) 4.26 µM

C=CCc1ccccc1OCC(O)CNC(C)C (stereo unspecified)
active: Potency (TAB165) 10 µM | Potency (W2) 2.39 µM
inactive: max response (CRL-7250) -1.4% | max response (HaCat [1]) 4.41% | max response (KB-3-1) 2.54% | max response (NIH3T3) -0.59% | Potency (MCC-13)

CN(C)[C@@H]1C(=O)C(C(N)=O)=C(O)[C@@]2(O)C(=O)C3=C(O)c4c(O)ccc(Cl)c4[C@@H](O)[C@H]3C[C@@H]12
inactive: outcome (CRL-7250) | outcome (HaCat [1]) | max response (KB-3-1) -3.68% | outcome (NIH3T3) | outcome (HACAT [2]) | Potency (MCC-13)

CN/C(=C\[N+](=O)[O-])NCCSCc1ccc(CN(C)C)o1
inactive: max response (HEK293) 0.484% | outcome (HaCat [1]) | max response (NIH3T3) -4.45% | outcome (HACAT [2]) | Potency (MCC-13)

CN(C)CC/C=C1\c2ccccc2COc2ccccc21
active: Potency (W2) 1.2 µM
inactive: max response (CRL-7250) -15.2% | outcome (HaCat [1]) | max response (NIH3T3) 0.829% | outcome (HACAT [2]) | Potency (MCC-13)

CCn1ccnc1CC1COc2ccccc2O1 (stereo unspecified)
inactive: Potency (TAB165) | max response (CRL-7250) -3.72% | max response (HaCat [1]) 2.89% | max response (KB-3-1) 19.9% | max response (NIH3T3) -3.18% | Potency (MCC-13)

COc1ccc(CCN(C)CCCC(C#N)(c2cc(OC)c(OC)c(OC)c2)C(C)C)cc1OC (stereo unspecified)
inactive: max response (CRL-7250) -12.1% | outcome (HaCat [1]) | max response (NIH3T3) 0.424% | outcome (HACAT [2]) | Potency (MCC-13)
active: Potency (W2) 2.39 µM

COC(=O)[C@H]1[C@H]2C[C@@H]3c4[nH]c5cc(OC)ccc5c4CCN3C[C@H]2C[C@@H](OC(=O)c2cc(OC)c(OC)c(OC)c2)[C@@H]1OC
active: Potency (TAB165) 3.98 µM | Potency (W2) 3.79 µM
inactive: max response (CRL-7250) 0.615% and 0.375% | max response (HaCat [1]) -6.17% and -7.84% | max response (KB-3-1) 21.8% and -5.12% | max response (NIH3T3) -3.91% and -6.42% | Potency (MCC-13)

CCNC(=O)N1CCN(CCCC(c2ccc(F)cc2)c2ccc(F)cc2)CC1
inactive: outcome (HaCat [1]) | max response (KB-3-1) -7.16% | max response (NIH3T3) -3.38% | outcome (HACAT [2]) | Potency (MCC-13)
active: Potency (TAB165) 2 µM | Potency (W2) 0.953 µM

COCCc1ccc(OCC(O)CNC(C)C)cc1 (stereo unspecified)
inactive: outcome (HACAT [2]) | outcome (HEK293T) | Potency (MCC-13)

CC(C)(C)c1ccc(C(=O)CCCN2CCC(OC(c3ccccc3)c3ccccc3)CC2)cc1
active: Potency (TAB165) 7.94 µM | Potency (W2) 4.78 µM | Potency (HEK293) 8.41 µM

CN(C)CCCN1c2ccccc2Sc2ccc(C(F)(F)F)cc21
active: Potency (TAB165) 12.6 µM | Potency (W2) 6.75 µM

COc1cc2c(cc1OC)-c1cc(=Nc3c(C)cc(C)cc3C)n(C)c(=O)n1CC2
active: Potency (TAB165) 2.51 µM | Potency (W2) 1.9 µM
inactive: outcome (HaCat [1]) | outcome (HACAT [2])

CCn1nc(C(=O)O)c(=O)c2cc3c(cc21)OCO3
inactive: outcome (HEK293T) | Potency (MCC-13)

COCCOC(=O)C1=C(C)NC(C)=C(C(=O)OC(C)C)C1c1cccc([N+](=O)[O-])c1 (stereo unspecified)
active: Potency (TAB165) 10 µM
inactive: outcome (HaCat [1]) | max response (KB-3-1) 2.4% | max response (NIH3T3) -6.33% | outcome (HACAT [2]) | Potency (MCC-13)

O=C1NCN(c2ccccc2)C12CCN(CCCC(c1ccc(F)cc1)c1ccc(F)cc1)CC2
active: Potency (TAB165) 3.55 µM | Potency (W2) 2.39 µM | Potency (HEK293) 10.6 µM

CCCCNC(=O)NS(=O)(=O)c1ccc(C)cc1
inactive: Potency (TAB165) | Potency (W2) | outcome (HEK293T) | Potency (MCC-13)

Fc1ccc(C(c2ccc(F)cc2)N2CCN(C/C=C/c3ccccc3)CC2)cc1
inactive: Potency (MCC-13)
active: Potency (TAB165) 11.2 µM

Cc1nc2ccccn2c(=O)c1CCN1CCC(C(=O)c2ccc(F)cc2)CC1
inactive: max response (HaCat [1]) -15.4% | max response (NIH3T3) -5.4% | Potency (MCC-13)
active: Potency (W2) 6.01 µM

CNCCCN1c2ccccc2CCc2ccccc21
inactive: outcome (HaCat [1]) | max response (KB-3-1) -3.48% | outcome (HACAT [2]) | Potency (MCC-13)

Reference: PubChem BioAssay (NCATS)
